PubChem BioAssay (NCI)
The panel holds about 79,000 compounds, 15% with a hit somewhere; the sample as a whole holds those more often. The source made the active and inactive calls. Cut-off read from the data, not from the text of the source: active = growth inhibition above about 70%; inactive = the rest.

What was measured:
[1] = NCI Yeast Anticancer Drug Screen. Data for the rad52 strain (AID 147);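 note: 0% = growth of vehicle-treated control cultures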; details: S. cerevisiae rad52 mutant growth inhibition, hits give high values
Procedure, shortened: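 Yeast strain carrying a DNA damage repair alteration was exposed to test compounds. Growth inhibition was measured relative to vehicle-treated controls.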

[2] = NCI Yeast Anticancer Drug Screen. Data for the wt1 strain (AID 149);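 note: 0% = growth of vehicle-treated wt1 cultures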; details: S. cerevisiae wt1 strain (SPY 50644) growth inhibition, hits give high values
Procedure, shortened: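 wt1 strain grown with compound or vehicle; inhibition taken from the growth difference.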

[3] = NCI Yeast Anticancer Drug Screen. Data for the rad50EPP+ strain (AID 151);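 note: 0% = growth of vehicle-treated control cultures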; details: S. cerevisiae rad50 mutant strain, hits give high values
Procedure, shortened: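 Yeast strain carrying rad50 alteration (rad50EPP+) exposed to compounds; growth inhibition measured relative to vehicle-treated controls.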

[4] = NCI Yeast Anticancer Drug Screen. Data for the mgt1 strain (AID 153); details: S. cerevisiae mgt1 mutant growth inhibition, hits give high values
Procedure, shortened: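 Yeast mgt1 strain (DNA repair/cell-cycle alteration panel) exposed to compounds; growth inhibition measured relative to vehicle-treated controls.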

[5] = NCI Yeast Anticancer Drug Screen. Data for the rad50 strain (AID 155);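 note: 0% = growth of vehicle-only cultures of the same strain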; details: S. cerevisiae rad50 strain growth inhibition, hits give high values
Procedure, shortened: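 DNA repair mutant yeast, compound exposure, growth read-out; inhibition is taken relative to vehicle.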

[6] = NCI Yeast Anticancer Drug Screen. Data for the mec2-1 strain (AID 157); details: S. cerevisiae mec2-1 strain, hits give high values
Procedure, shortened: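 mec2-1 yeast strain, carrying an alteration in DNA damage repair or cell cycle control, was exposed to compounds; growth inhibition was measured relative to vehicle-treated controls.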

[7] = NCI Yeast Anticancer Drug Screen. Data for the rad14 strain (AID 159);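 note: 0% = growth of vehicle-treated control cultures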; details: S. cerevisiae rad14 strain growth inhibition, hits give high values
Procedure, shortened: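 DNA repair-defective yeast, compound-exposed; % growth inhibition derived by comparison with vehicle-treated controls.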

[8] = NCI Yeast Anticancer Drug Screen. Data for the sgs1 mgt1 strain (AID 161);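 note: 0% = growth of cultures given vehicle only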; details: S. cerevisiae sgs1 mgt1 strain, hits give high values
Procedure, shortened: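 Percent growth inhibition was derived by comparing compound-exposed mutant yeast with vehicle-exposed cultures. The strain carries alterations in DNA damage repair.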

[9] = NCI Yeast Anticancer Drug Screen. Data for the CLN2oe strain (AID 163);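 note: 0% = growth of vehicle-only control cultures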; details: S. cerevisiae CLN2oe strain, hits give high values
Procedure, shortened: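 Yeast cells carrying a defined cell-cycle control alteration were exposed to test compounds. Growth inhibition was scored against vehicle-treated control cultures.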

[10] = NCI Yeast Anticancer Drug Screen. Data for the cln2 rad14 strain (AID 165);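 note: 0% = growth equal to vehicle treated cultures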; details: S. cerevisiae cln2 rad14 strain, hits give high values
Procedure, shortened: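 Yeast carrying cln2 and rad14 alterations (cell cycle control and DNA damage repair) were exposed to compounds. Growth inhibition was measured against vehicle-treated controls.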

[11] = NCI Yeast Anticancer Drug Screen. Data for the bub3 strain (AID 167); details: S. cerevisiae bub3 mutant strain, hits give high values
Procedure, shortened: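 In this screen, a yeast mutant lacking normal mitotic checkpoint function is challenged with compound. Relative growth versus vehicle gives the inhibition value.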

[12] = NCI Yeast Anticancer Drug Screen. Data for the wt2 strain (AID 169);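 note: 0% = growth of vehicle-treated yeast cultures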; details: S. cerevisiae wt2 strain growth inhibition, hits give high values
Procedure, shortened: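 Yeast cells were exposed to test compounds, and growth inhibition was measured relative to vehicle-treated controls.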

[13] = NCI Yeast Anticancer Drug Screen. Data for the mlh1 strain (AID 171);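 note: 0% = growth of vehicle-treated control cultures of the same strain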; details: S. cerevisiae mlh1 strain growth inhibition, hits give high values
Procedure, shortened: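 Yeast carrying a defined genetic alteration in DNA damage repair or cell cycle control were exposed to test compounds. Growth inhibition was measured relative to vehicle-treated controls.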

[14] = NCI Yeast Anticancer Drug Screen. Data for the sgs1 strain (AID 173);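 note: 0% = growth of vehicle-only control cultures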; details: S. cerevisiae sgs1 mutant, hits give high values
Procedure, shortened: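 Yeast mutant strains carrying defined defects in DNA damage repair or cell cycle control were exposed to test compounds. Growth inhibition was scored against vehicle-treated controls.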

[15] = NCI Yeast Anticancer Drug Screen. Data for the mlh1 rad18 strain (AID 175); details: S. cerevisiae mlh1 rad18 strain growth inhibition, hits give high values
Procedure, shortened: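 Growth inhibition of the yeast strain was measured after compound exposure and expressed relative to vehicle-treated controls. The strain carries defined defects in DNA damage repair.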

[16] = NCI Yeast Anticancer Drug Screen. Data for the rad18 strain (AID 177); details: S. cerevisiae rad18 mutant growth inhibition, hits give high values
Procedure, shortened: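 Yeast carrying a defined DNA damage repair alteration were exposed to compounds. Growth inhibition was expressed relative to vehicle-treated controls.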

[17] = at 5.0 µM (retest, dose inferred, filed as 0.5)
[18] = at 50.0 µM (retest, dose inferred, filed as 5.0)

Measured: growth inhibition

OC(Cc1cccc2ccccc12)CN1CCC(c2ccccc2)CC1 (stereo not drawn)
inactive: [1]; at 1.2 µM 52% | [1]; at 3.7 µM 66% | [1]; at 11.0 µM 69% | [2]; at 1.2 µM 12% | [2]; at 3.7 µM 28% | [2]; at 11.0 µM 34% | [2]; at 33.0 µM 61% | [3]; at 1.2 µM 24% | [3]; at 3.7 µM 5% | [3]; at 11.0 µM 23% | [3]; at 33.0 µM 38% | [3]; at 100.0 µM 60% | [4]; at 1.2 µM 64% | [5]; at 1.2 µM 6% | [5]; at 3.7 µM 53% | [5]; [17] 55% | [5]; at 11.0 µM 66% | [5]; [18] 68% | [6]; at 1.2 µM 17% | [6]; at 3.7 µM 26% | [6]; [17] 13% | [6]; at 11.0 µM 50% | [6]; [18] 57% | [6]; at 50.0 µM 45.7% | [8]; [17] 51% | [8]; [18] 41% | [9]; at 1.2 µM 63% | [10]; [17] 58% | [11]; at 1.2 µM 39% | [11]; at 3.7 µM 41% | [11]; [17] 64% | [11]; at 11.0 µM 54% | [11]; at 50.0 µM 69.2% | [12]; at 1.2 µM 50% | [12]; at 3.7 µM 52% | [13]; at 1.2 µM 31% | [13]; at 3.7 µM 38% | [13]; at 11.0 µM 48% | [14]; at 1.2 µM 60% | [14]; at 3.7 µM 59% | [14]; at 11.0 µM 67% | [15]; at 50.0 µM 69.8% | [16]; at 1.2 µM 30% | [16]; at 3.7 µM 38% | [16]; at 11.0 µM 54% | [16]; at 33.0 µM 65%
active: [1]; at 33.0 µM 91% | [1]; at 100.0 µM 97% | [2]; at 100.0 µM 75% | [4]; at 3.7 µM 72% | [4]; at 11.0 µM 81% | [4]; at 33.0 µM 96% | [4]; at 100.0 µM 99% | [5]; at 33.0 µM 86% | [5]; at 50.0 µM 86.7% | [5]; at 100.0 µM 96% | [6]; at 33.0 µM 86% | [6]; at 100.0 µM 97% | [7]; at 1.2 µM 71% | [7]; at 3.7 µM 75% | [7]; at 11.0 µM 89% | [7]; at 33.0 µM 97% | [7]; at 100.0 µM 98% | [8]; at 50.0 µM 71.2% | [9]; at 3.7 µM 74% | [9]; at 11.0 µM 86% | [9]; at 33.0 µM 94% | [9]; at 100.0 µM 97% | [10]; [18] 76% | [10]; at 50.0 µM 74.2% | [11]; at 33.0 µM 79% | [11]; [18] 87% | [11]; at 100.0 µM 97% | [12]; at 11.0 µM 72% | [12]; at 33.0 µM 84% | [12]; at 100.0 µM 97% | [13]; at 33.0 µM 84% | [13]; at 100.0 µM 98% | [14]; at 33.0 µM 83% | [14]; at 100.0 µM 97% | [15]; [17] 74% | [15]; [18] 89% | [16]; at 100.0 µM 87%
